Screening results (PubChem)
HepG2 viability: qHTS for Inhibitors of TGF-b: Cytotox Counterscreen; HepG2 CAGA-GFP viability, ATP luminescence, 18 h; Potency, µM (series often up to 46.1 µM), without a hit: at the highest dose activity change, negative = cytotoxicity, actives largely listed as cytotoxic; actives 0.76% (n = 410,000); AID 588856, 2011; also: potency is read from the fitted curve at half-maximal effect
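CellTiter-Glo luminescence gave cytotoxicity after 18 hours at 37 degrees C. The cells were HepG2 CAGA-GFP in 1% FBS DMEM, stimulated with 500 pg/mL TGF-beta after compound addition. %Activity was normalised to no-cell wells (complete cell-killing) and DMSO (no toxicity), and curves were fitted and classified.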
TGFb SMAD3 inh: qHTS for Inhibitors of TGF-b. HepG2 CAGA-GFP TGF-b/SMAD3 reporter, GFP fluorescence, 18 h; TGF-beta stimulated, 500 pg/mL final. Potency, µM (doses to about 46.1 µM), inactives show at the highest dose activity, negative = inhibition, most hits filed as inhibitors. actives 1.2% (n = 410,000); also: potency is read from the fitted curve at half-maximal effect; % is scaled to controls: 0 for no effect and ±100 for the full control effect; nearly all actives have a fitted effect of over 65% in size
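Read-out: total well GFP (ex488/em500-530) summed from mean per-cell fluorescence. Cells: HEPG2 CAGA-GFP, 1% FBS DMEM, 18 h at 37 degrees C with 500 pg/mL final TGF-beta. Unstimulated wells served as the full-inhibition control; stimulated DMSO wells = 0%.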
TDP1 cell noCPT: qHTS for Inhibitors of human tyrosyl-DNA phosphodiesterase 1 (TDP1): qHTS in cells in absence of CPT; DT40 Tdp1-/- hTDP1 cells, no CPT, ATP luminescence, 48 h; Potency, µM (doses to about 46.2 µM), for inactives: at the highest dose activity change, negative = growth inhibition, actives largely listed as inhibitors; actives 15% (n = 420,000); AID 686978, 2013; also: potency is read from the fitted curve at half-maximal effect; % is scaled to controls: 0 for no effect and ±100 for the full control effect; nearly all actives have a fitted effect of over 55% in size
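Compound effects on proliferation are scored in DT40 Tdp1-/-;hTDP1 cells in the absence of CPT. ATP levels (CellTiter-Glo luminescence) are recorded after a ≥48 hr, 37 °C incubation.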
ASM inhibitor: Inhibitors of Secretory Acid Sphingomyelinase (S-ASM): qHTS; Sphingomyelin phosphodiesterase (Homo sapiens), P17405; placental ASM, HMU-PC fluorogenic substrate, 60 min; Potency, µM (titrated, usually from 57.5 µM), for inactives: top-dose activity change, negative = inhibition, hits mostly inhibitors; actives 0.006% (n = 340,000); AID 504937, 2011; also: potency is read from the fitted curve at half-maximal effect
Target sequence (P17405 47-631 limits assumed): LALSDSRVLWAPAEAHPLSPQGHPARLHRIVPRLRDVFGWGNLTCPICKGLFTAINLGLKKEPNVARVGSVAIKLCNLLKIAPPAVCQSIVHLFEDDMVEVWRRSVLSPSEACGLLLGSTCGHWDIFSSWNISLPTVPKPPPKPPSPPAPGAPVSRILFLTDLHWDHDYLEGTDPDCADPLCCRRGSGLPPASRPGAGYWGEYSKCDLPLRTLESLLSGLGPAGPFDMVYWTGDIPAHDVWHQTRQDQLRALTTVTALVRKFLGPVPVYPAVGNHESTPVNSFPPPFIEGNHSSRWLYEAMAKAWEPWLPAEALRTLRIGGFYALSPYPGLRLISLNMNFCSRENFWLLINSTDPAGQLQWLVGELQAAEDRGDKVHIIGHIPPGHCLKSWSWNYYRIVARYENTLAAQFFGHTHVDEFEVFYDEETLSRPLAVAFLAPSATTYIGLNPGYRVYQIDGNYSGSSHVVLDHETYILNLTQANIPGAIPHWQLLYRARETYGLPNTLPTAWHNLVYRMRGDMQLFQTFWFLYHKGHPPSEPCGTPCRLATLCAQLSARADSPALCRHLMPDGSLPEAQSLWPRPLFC
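Human placenta-derived ASM enzyme was preincubated with compound for 10 minutes at room temperature, then given fluorogenic substrate HMU-PC0 (9 uM final) for 60 minutes at 37 °C; a pH 10 stop preceded fluorescence reading at Ex 386/Em 447 nm.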
DT40 TDP1 CPT: qHTS for Inhibitors of human tyrosyl-DNA phosphodiesterase 1 (TDP1): qHTS in cells in presence of CPT; chicken DT40 Tdp1-/-;hTDP1 cells + 20 nM CPT, ATP luminescence, 48 h; Potency, µM (highest dose often 46.2 µM), inactives show at the highest dose activity change, negative = growth inhibition, most hits filed as inhibitors; actives 12% (n = 420,000); AID 686979, 2013; also: potency is read from the fitted curve at half-maximal effect; % is scaled to controls: 0 for no effect and ±100 for the full control effect; nearly all actives have a fitted effect of over 55% in size
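Chicken DT40 Tdp1-/- cells stably complemented with human TDP1 were seeded at 400 cells/well in medium containing 20 nM camptothecin, exposed to pin-transferred compounds, and grown at 37 °C for at least 48 hr. Viability was read as ATP luminescence.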
IL1B secr inh: qHTS for Inhibitors of Inflammasome Signaling: IL-1-beta AlphaLISA Primary Screen. THP-1 LPS/ATP IL-1B secretion, AlphaLISA, 16 h; stronger effect = lower value. activity change, % at 57.5 µM. actives 4.7% (n = 360,000). AID 743279, 2014; in the data active = activity change below about -50%; inconclusive = mostly about -30% to -49%; also: % is scaled to controls: 0 for no effect and ±100 for the full control effect
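Secreted IL-1B measured by AlphaLISA bead assay after 16 h compound exposure of THP-1 cells; compounds (final up to 57.5 uM) added 1 h before LPS (250 ng/mL) and ATP (1.25 mM) stimulation; lower signal means less secretion.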
The depositor's hits bear a star; i = inactive; u = inconclusive; x = no result given. Hits are enriched below; roughly 19% of the tested compounds scored in any of these assays. Unless noted, calls follow the shape of the dose curve; as a rule, active = well fitted curve in the direction sought with a large enough effect; inconclusive = small, poorly fitted or top-dose-only effect, or another doubt; inactive = no such curve, though single readings can be large; an effect the other way counts as inactive or inconclusive.

SMILES | HepG2 viability | TGFb SMAD3 inh | TDP1 cell noCPT | ASM inhibitor | DT40 TDP1 CPT | IL1B secr inh
CCOc1ccc(CCNC(=O)c2cn(-c3cccc(OC)c3)c(=O)c3ccccc23)cc1 | -6.6% | -51.8% | 20.6µM* | x | u | x
CCCCNC(=O)C1(C)CCCCN1C(=O)c1cc(C)n(C(C)(C)C)n1 (stereo not given) | 3.2% | 21.9% | u | x | -23.1% | 14.3
CCN1C(=O)c2ccccc2Sc2ccc(NC(=O)Nc3ccc(C(C)=O)cc3)cc21 | -22.5% | u | 20.6µM* | x | u | x
Cc1ccc(C(=O)N(CCc2ccccc2)Cc2ccccc2)cc1S(=O)(=O)N1CCOCC1 | -12.0% | u | 23.1µM* | -7.2% | 14.6µM* | -21.6
Oc1ccc(-c2onc(C(F)(F)F)c2-c2cscn2)c(O)c1 | 2.6% | u | 20.6µM* | -2.0% | u | 10.4
Cc1cc2c(cc1S(=O)(=O)Nc1ccc(C(C)C)cc1)OCCN2C | -31.8% | u | 16.4µM* | x | u | x
CCN=C1SC(CC(=O)NCC)C(=O)N1CC (stereo not given) | -3.0% | 15.6% | -2.2% | 2.8% | 4.2% | -11.7
Cc1cn2c(=O)c(S(=O)(=O)N3CCN(c4cc(Cl)ccc4C)CC3)c(C)nc2s1 | 0.8% | 16.4% | -2.4% | x | 1.5% | x
C(=Cc1c[nH]c2ccccc12)c1nccc2ccccc12 | 1.7% | 28.2% | u | 51.6% | u | -82.0*
COCCN(Cc1ccccc1)C(=O)Cc1ccc(OC)c(S(=O)(=O)N2CCOCC2)c1 | 0.0% | 0.5% | u | 2.0% | -27.1% | 6.7
COc1cccc(CN(C)C(=O)c2cc(-c3ccc(F)cc3)nc3ccccc23)c1 | -37.8% | -33.7% | 20.6µM* | -0.6% | 20.6µM* | -28.6
COc1ccc2cc(CN(C)C(=O)CN3C(=O)NC4(CCCC4)C3=O)ccc2c1 | -4.1% | -10.1% | 23.1µM* | x | u | -15.5
CCOc1ccc(-c2nc(Cn3c(=O)cc(C)c4c(C)nn(-c5ccc(C)cc5)c43)c(C)o2)cc1 | 5.3% | -11.9% | 0.8% | x | -17.3% | x
CCC(C)[C@H]1CNCCN1CC1(c2ccccc2)CC1 (stereo not given in full) | 3.7% | -6.8% | 18.4µM* | 2.5% | 20.6µM* | -14.5
CC1(C)CC(N2CCN(CCO)CC2)=CC(=S)N1 | -6.4% | -6.4% | 6.4% | 2.9% | 4.2% | 1.8
CC(=O)c1ccc(NC(=O)CCCc2nc(-c3cccc(C)c3)no2)cc1 | -20.1% | -34.8% | 20.6µM* | x | -29.3% | x
O=C(NCCc1ccccc1)c1cc(-c2ccccc2)c(N2CCOCC2)s1 | -2.3% | u | 16.4µM* | -1.5% | u | u
CC(=O)c1cccc(NC(=O)CSc2ccc(-c3sc(C)nc3C)nn2)c1 | 0.0% | -11.6% | 23.1µM* | -2.2% | 20.6µM* | i
O=[N+]([O-])c1ccc(/C=[N+](\[O-])[C@@H]2CCCC[C@@H]2/[N+]([O-])=C/c2ccc([N+](=O)[O-])o2)o1 | -52.8% | 7.08µM* | 10.3µM* | -5.3% | 7.31µM* | -92.3*
Cn1c(=O)c2c(nc(CN3CCN(c4ccccc4F)CC3)n2Cc2ccccc2F)n(C)c1=O | 3.9% | -12.0% | 5.17µM* | x | 6.51µM* | x
COc1ccccc1N1CCN(C(=O)COc2cc(C)ccc2C)CC1 | -19.1% | -1.5% | 16.4µM* | 1.6% | u | -3.1
COc1ccc(C(=O)NC(=O)COC(=O)CCS(=O)(=O)c2ccc(C)cc2)cc1 | -5.9% | 1.0% | 6.2% | 2.4% | -4.6% | 4.4
COc1cc(OC)c2c(-c3cccc(-c4ccc(CO)cc4)c3)cc(=O)oc2c1 | -3.8% | 5.01µM* | 0.581µM* | -7.0% | 1.3µM* | 5.0
S=C(Nc1ccccc1Cl)N1CCCCCC1 | 5.2% | 0.1% | -14.3% | 0.1% | -18.8% | 0.0
CNc1ccccc1C(C)(C)c1cc(C)[nH]n1 | -0.2% | -4.7% | u | 3.5% | 16.4µM* | 6.4
SMILES | HepG2 viability | TGFb SMAD3 inh | TDP1 cell noCPT | ASM inhibitor | DT40 TDP1 CPT | IL1B secr inh
Cc1nn(CCCC(=O)NCCc2ccccc2)c(=O)c2nn(-c3ccccc3)c(C)c12 | -21.3% | u | 11.2% | 7.3% | -2.2% | u
CN(Cc1ccccn1)C(=O)CC1C(=O)NCCN1Cc1ccc(F)cc1Cl (stereo not given) | -2.0% | 15.4% | 21.9% | 12.7% | -5.3% | -13.3
CCc1ccc(/C=N/NC(=O)c2cc(-c3ccncc3)nc3ccccc23)s1 | -22.6% | u | 3.26µM* | -7.7% | 4.61µM* | 38.0
Cc1ccc2c(c1)c1c(n2CC(O)Cn2c(C)nc3ccccc32)C(=O)CCC1 (stereo not given) | -18.0% | 1.0% | 18.4µM* | 27.5% | 25.9µM* | -1.6
COC(=O)CCCC(=O)N1CCCC(C(=O)c2ccc(-c3ccccc3)cc2)C1 (stereo not given) | -7.3% | -4.7% | u | -1.8% | u | 8.8
CCOC(=O)c1cc(S(=O)(=O)NCc2ccc(OC)cc2)[nH]n1 | 2.6% | 0.8% | -23.0% | x | -13.5% | x
O=C(O)c1ccc(N=C2SCC(=O)N2Cc2ccccc2)cc1 | -6.5% | -7.2% | -0.1% | 0.5% | -12.5% | 40.0
COc1ccc(Cn2c(=O)c3ccccc3n3c(-c4cccc(OC)c4OC)nnc23)cc1 | -17.0% | 1.6% | 16.4µM* | x | u | x
COc1ccc(C2(C)NC(=O)N(CC(=O)Nc3ccc(-c4nc5ccc(C)cc5s4)cc3)C2=O)cc1 (stereo not given) | -6.3% | -11.9% | u | 54.2% | u | -9.5
COc1cccc(CNC(=O)CSCC(=O)Nc2ccc(C)cc2)c1 | 0.4% | -2.4% | 0.0% | x | -0.4% | 13.6
COc1ccc2c(Sc3ccccc3)c(C(=O)N3CCC(C)CC3)[nH]c2c1 | -114.7% | 14.1µM* | u | x | 20.6µM* | x
Cc1cc2nccc(C)c2cc1C | 1.9% | -12.6% | -2.7% | x | 3.4% | x
COc1ccccc1Oc1ccc(N2CC(C(=O)OCC(=O)c3ccccc3)CC2=O)cc1 (stereo not given) | 6.6% | 105.6% | 19.5% | -1.5% | -11.2% | 29.3
O=C(Nc1nnc(COc2ccc(Cl)cc2)s1)c1cccs1 | 21.4% | 5.1% | 11.6µM* | 4.7% | 14.6µM* | 1.1
CSc1ccc(C(=O)C2CCCN(C(=O)c3nn(C)c(=O)c4ccccc34)C2)cc1 (stereo not given) | -17.7% | u | 16.4µM* | 1.7% | u | -17.8
CCOC(=O)c1[nH]c(C)c(CCC(=O)N2CCN(c3cc(Cl)ccc3C)CC2)c1C | -26.7% | 11.2µM* | 23.1µM* | x | u | x
